Experimental data published in PubChem BioAssay (Tox21).
Results filed as inconclusive are left out. A call without a number means that no potency is given here. Calls of active or inactive are those of the source. Calls follow the shape of the dose curve; as a rule, active = well fitted cell-killing curve with a large enough effect in the repeat runs; inconclusive = weak or mixed curves, or effect the other way; inactive = flat fitted curve, though single readings scatter.
Potency is read from the fitted curve at half-maximal effect.

Assay: cAMP Responsive Elements (CRE) small molecule agonists, cell-based qHTS assay: qHTS cell viability counter screen (AID 2060914);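 also: viability read after 3 h of compound exposure; nearly all actives have a fitted effect of over 50% in size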
Conditions: CRE-bla HEK293T viability, CellTiter-Glo luminescence, 5 h; series mostly up to 92.4 µM
Text: National Center for Advancing Translational Sciences [NCATS]
Division of Preclinical Innovation [DPI]
U.S. Environmental Protection Agency [EPA]
National Institutes of Environmental Health Sciences [NIEHS]
National Toxicology Program [NTP]
U.S. Food and Drug Administration [FDA]
CREB (cyclic-AMP Responsive Element Binding Protein) is a cellular transcription factor. It binds to certain DNA sequences called cAMP Responsive Elements (CRE) and regulates the transcription of the genes. […] This cell line can be used to find agonists/antagonists of the cyclic AMP signaling pathway. The activation of the report gene under culture conditions can be detected by fluorescence intensity. This cell line has been used to screen the Tox21 10K compound library to identify agonists that induce oxidative stress. The cytotoxicity of the Tox21 compound library against the CRE-bla cell line was tested in parallel by measuring the cell viability using CellTiter-Glo assay (Promega, Madison, WI) in the same wells.
Tox21 Assay Protocol Summary:
CRE-bla Hek 293T cells were suspended in assay medium (DMEM containing 10% dialyzed FBS, 0.1 mM NEAA, 1 mM sodium pyruvate and 25 mM HEPES) and dispensed at 2,000 cells/5 uL /well into 1536-well black wall/clear bottom plates using a Multidrop Combi (ThermoFisher Scientific, Waltham, MA) dispenser. After the assay plates were incubated at 37 C/5% CO2 for 18 hrs, 23 nL of compounds dissolved in DMSO, positive controls or DMSO only was transferred to the assay plate by a pintool workstation (Kalypsys, San Diego, CA). After the plates were incubated at 37 C/5% CO2 for 3 hrs, 1 uL of LiveBLAzer B/G FRET substrate (Invitrogen, Carlsbad, CA) was added to each well using Bioraptr Flying Reagent Dispenser (FRD, Aurora Discovery, San Diego, CA). The plates were incubated at room temperature for 2 h, then fluorescence intensities were measured using an Envision plate reader (PerkinElmer, Shelton, CT) at Excitation 405nm, Emission 460nm and 530nm. The % activity was determined from the ratio of 460nm/530nm. For cell viability readout that measures cytotoxicity, 4 uL /well of CellTiter-Glo reagent was added into the assay plates using Bioraptr FRD. After 30 min incubation at room temperature, the luminescence intensity in the assay plates was measured using a ViewLux (PerkinElmer, Shelton, CT) plate reader.
For `C=CC(=O)OCCN(C)C`, the Potency was “inactive”.
In the case of `CCCC(=O)Cl`, the Potency was “inactive”.
With `CC(N)=S` the Potency was “inactive”.
With `CCCC(C)(COC(N)=O)COC(=O)NC(C)C` (stereo not given) the Potency was “inactive”.
For `CN1CCc2cc(Cl)c(O)cc2[C@H]2c3ccccc3CC[C@@H]21`, the Potency was “inactive”.
In the case of `CC(O)C(=O)[O][Hg][c]1ccccc1` (stereo not given), the Potency was 12.2 µM (active).
With `CC(CC(C(N)=O)(c1ccccc1)c1ccccc1)N(C)C` (stereo not given) the Potency was “inactive”.
For `N#Cc1ccccn1`, the Potency was “inactive”.
In the case of `CCOP(=S)(NC(C)C)Oc1ccccc1C(=O)OC(C)C` (stereo not given), the Potency was “inactive”.
In the case of `O=c1nc(O)n(Cl)c(=O)n1Cl`, the Potency was “inactive”.
In the case of `C[C@@H]1CC2=CC(=O)CC[C@@H]2[C@H]2CC[C@@]3(C)[C@@H](CC[C@]3(C)O)[C@@H]21`, the Potency was “inactive”.
With `Cc1ccc(N)c(C)c1` the Potency was “inactive”.
With `Cc1ccc(N=CN(C)C=Nc2ccc(C)cc2C)c(C)c1` the Potency was “inactive”.
With `CC(C)CON=O` the Potency was “inactive”.
For `O=[N+]([O-])c1cc(Cl)c(Cl)cc1Cl`, the Potency was “inactive”.
With `BrCCCBr` the Potency was “inactive”.
With `CCOC(=O)OC1=C(c2cc(C)ccc2C)C(=O)NC12CCC(OC)CC2` (stereo not given) the Potency was “inactive”.
With `CN(N=O)c1ccc([N+](=O)[O-])cc1` the Potency was “inactive”.
In the case of `CC(=O)[O-].CC(=O)[O-].O.O.[Zn+2]`, the Potency was “inactive”.
With `O=C1NCN(c2ccccc2)C12CCN(CCCOc1ccc(F)cc1)CC2` the Potency was “inactive”.
In the case of `C=C(Cl)Cl`, the Potency was “inactive”.
For `Cc1ccc(N(SC(F)(Cl)Cl)S(=O)(=O)N(C)C)cc1`, the Potency was “inactive”.
With `CC(C)c1ccc(CO)cc1` the Potency was “inactive”.
For `CC(C)(C)c1ccc(OP(=O)(Oc2ccccc2)Oc2ccccc2)cc1`, the Potency was “inactive”.
With `CCCCCCCCCC(CC)c1ccc(S(=O)(=O)O)cc1` (stereo not given) the Potency was “inactive”.
In the case of `COC(C)(C)C`, the Potency was “inactive”.
In the case of `C=C(Cl)CSC(=S)N(CC)CC`, the Potency was “inactive”.
With `O=[N+]([O-])CCO` the Potency was “inactive”.
In the case of `NNC(N)=S`, the Potency was “inactive”.
With `O=[N+]([O-])c1ccc(Oc2ccc(C(F)(F)F)cc2[N+](=O)[O-])cc1` the Potency was “inactive”.
For `O=C(Cc1ccccc1)c1ccccc1`, the Potency was “inactive”.
In the case of `C=C(C)[C@H]1CN[C@H](C(=O)O)[C@H]1CC(=O)O`, the Potency was “inactive”.
In the case of `ClC(Cl)=C(c1ccc(Cl)cc1)c1ccc(Cl)cc1`, the Potency was “inactive”.
In the case of `CC[N+]1(C)CCCC1`, the Potency was “inactive”.
In the case of `c1ccc2c(c1)oc1ccccc12`, the Potency was “inactive”.
For `OC(Cc1ccccc1Cl)(Cn1cncn1)C1(Cl)CC1` (stereo not given), the Potency was “inactive”.
With `CCC1(c2ccccc2)C(=O)N(COC)C(=O)N(COC)C1=O` the Potency was “inactive”.
For `CC(C)(c1cc(Cl)c(O)c(Cl)c1)c1cc(Cl)c(O)c(Cl)c1`, the Potency was “inactive”.
In the case of `CCCCC(CC)CO[N+](=O)[O-]` (stereo not given), the Potency was “inactive”.
For `OCC(O)CCl` (stereo not given), the Potency was “inactive”.
